# 12-LOX inh: Primary qHTS assay for inhibitors of human arachidonate 12S-lipoxygenase (ALOX12): Round 2; Polyunsaturated fatty acid lipoxygenase ALOX12 (Homo sapiens), P18054; purified 12hLO, xylenol orange hydroperoxide absorbance; Potency, µM (titrated, usually from 108 µM), actives largely listed as inhibitors; 580,000 tested, 1.1% active; AID 1671190, 2021
# Target sequence (P18054 whole entry, looked up): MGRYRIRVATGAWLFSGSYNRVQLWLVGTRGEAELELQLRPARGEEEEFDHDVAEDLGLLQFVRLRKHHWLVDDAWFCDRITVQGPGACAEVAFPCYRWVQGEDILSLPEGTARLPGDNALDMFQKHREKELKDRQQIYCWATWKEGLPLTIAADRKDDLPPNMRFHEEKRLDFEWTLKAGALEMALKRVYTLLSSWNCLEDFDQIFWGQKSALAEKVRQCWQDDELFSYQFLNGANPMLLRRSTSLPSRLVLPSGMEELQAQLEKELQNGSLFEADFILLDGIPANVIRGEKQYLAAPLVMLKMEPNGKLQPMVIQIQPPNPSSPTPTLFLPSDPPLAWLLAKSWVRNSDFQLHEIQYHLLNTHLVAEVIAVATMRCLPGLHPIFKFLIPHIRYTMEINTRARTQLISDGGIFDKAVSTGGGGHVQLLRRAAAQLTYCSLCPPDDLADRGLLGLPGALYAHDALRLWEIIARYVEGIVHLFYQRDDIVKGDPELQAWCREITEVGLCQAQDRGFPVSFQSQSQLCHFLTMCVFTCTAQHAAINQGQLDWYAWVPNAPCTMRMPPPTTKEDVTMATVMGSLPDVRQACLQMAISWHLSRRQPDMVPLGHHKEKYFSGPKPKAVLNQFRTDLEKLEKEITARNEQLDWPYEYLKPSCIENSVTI
#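 Purified human 12hLO at 150 nM in 25 mM Hepes, 0.01% Triton X-100, pH 7.0, preincubated 15 min at room temperature with compound. Reaction started with 40 uM arachidonic acid, 30 min at room temperature. Hydroperoxide measured by Fe-xylenol orange, 573/405 nm absorbance ratio.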
# TDP1 cell CPT: qHTS for Inhibitors of human tyrosyl-DNA phosphodiesterase 1 (TDP1): qHTS in cells in presence of CPT. AID 686979, 2013. Potency, µM (doses to about 46.2 µM), actives largely listed as inhibitors. 420,000 tested, 12% active. chicken DT40 Tdp1-/-;hTDP1 cells + 20 nM CPT, ATP luminescence, 48 h; note: nearly all actives have a fitted effect of over 55% in size
#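 Chicken DT40 Tdp1-/- cells complemented with human TDP1, 400 cells/well, exposed to compounds plus 20 nM camptothecin for at least 48 h at 37 C; viability read as ATP content by CellTiter-Glo luminescence.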
# DT40 TDP1 no CPT: qHTS for Inhibitors of human tyrosyl-DNA phosphodiesterase 1 (TDP1): qHTS in cells in absence of CPT | DT40 Tdp1-/- hTDP1 cells, no CPT, ATP luminescence, 48 h | Potency, µM (top dose mostly 46.2 µM), usual class: inhibitors | 420,000 tested, 15% active | AID 686978, 2013; note: nearly all actives have a fitted effect of over 55% in size
#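 Camptothecin absent (DMSO only). Human TDP1-complemented DT40 knockout cells, 400 cells/well, 37 °C for minimum 48 hr; ATP measured via CellTiter-Glo, 30 min dark incubation, luminescence.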
# IL-1B inflam inh: qHTS for Inhibitors of Inflammasome Signaling: IL-1-beta AlphaLISA Primary Screen; THP-1 LPS/ATP IL-1B secretion, AlphaLISA, 16 h; hits give low values; activity change, % at 57.5 µM; 360,000 tested, 4.7% active; AID 743279, 2014; in the data active = activity change below about -50%; inconclusive = mostly about -30% to -49%
#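 Secreted IL-1B measured by AlphaLISA bead assay after 16 h compound exposure of THP-1 cells; compounds (final up to 57.5 uM) added 1 h before LPS (250 ng/mL) and ATP (1.25 mM) stimulation; lower signal means less secretion.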
# HT1080 IDH1KD tx: qHTS for induction of synthetic lethality in tumor cells producing 2HG: qHTS for the HT-1080-IDH1KD cell line. Potency, µM (series often up to 46.1 µM), actives largely listed as cytotoxic. 360,000 tested, 2% active. AID 686971, 2013. HT-1080 IDH1 knockdown viability, ATP luminescence, 48 h
#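 CellTiter-Glo luminescence after 48 h compound exposure at 37 degrees C of IDH1-knockdown HT-1080 cells in 5% FBS RPMI. %Activity scaled between DMSO wells and cell-free media wells, with curves fitted and assigned curve classes.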
# HT1080-NT tox: qHTS for induction of synthetic lethality in tumor cells producing 2HG: qHTS for the HT-1080-NT fibrosarcoma cell line; HT-1080-NT fibrosarcoma viability, CellTiter-Glo ATP luminescence, 48 h; Potency, µM (doses to about 46.1 µM), usual class: cytotoxic; 360,000 tested, 1.6% active;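 note: NT is the 2HG producing partner of a matched IDH1 knockdown line; nearly all actives have a fitted effect of over 55% in size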
#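 Luminescent CellTiter-Glo readout after 48 hours of compound exposure at 37 degrees C defined viability of HT-1080-NT cells. Activity was normalized to DMSO wells and cell-free media wells; concentration-response curves were fitted and assigned curve classes.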
# Numbers stand for hits; – = inactive; ? = inconclusive; · = not tested or not shown. Many of the other results were omitted from the sample, so hits are more common in it than they were. Unless noted, calls come from the whole dose curve; as a rule, active = well fitted curve in the direction sought with a large enough effect; inconclusive = small, poorly fitted or top-dose-only effect, or another doubt; inactive = no such curve, though single readings can be large; an effect the other way counts as inactive or inconclusive.
SMILES,12-LOX inh,TDP1 cell CPT,DT40 TDP1 no CPT,IL-1B inflam inh,HT1080 IDH1KD tx,HT1080-NT tox
O=C(N/N=C1\CC(c2ccccc2)Oc2ccccc21)c1cccnc1 (centres undefined),–,?,21µM,–,12µM,?
O=C(c1ccc(F)c(F)c1)N(C1CCCCC1)C1CCCCC1,–,·,·,·,·,·
CCCCOc1ccc(Cc2n[nH]c(=S)n2N)cc1,8.91µM,?,?,–,–,–
Cn1c(=O)c2c(nc(SCCN3CCCCC3)n2C)n(C)c1=O,–,–,–,–,–,–
Clc1cccc(-c2cccc3nccn23)c1,?,23.1µM,20.6µM,–,–,–
CCN(CC)S(=O)(=O)c1ccc(SCC(=O)c2c(N)n(C3CC3)c(=O)[nH]c2=O)nc1,?,?,21µM,–,–,–
COc1ccc2c(CNCc3cccs3)c(C(=O)O)n(Cc3ccc(F)cc3Cl)c2c1,–,7.3µM,1.5µM,·,·,·
CC(=NNC(=S)N1CCCCC1)c1ccccn1,45µM,0.026µM,0.0082µM,-74,?,–
CC(C)n1c(CN(C)c2ccccc2)nc2ccccc21,?,?,?,–,–,–
COc1ccc(CNC(=O)C[C@@H]2C[C@H]3c4cc(NC(=O)NC5CCCC5)ccc4O[C@H]3[C@H](CO)O2)cc1,?,?,13µM,–,–,–
CC(=O)c1c(C)oc2c(Cl)cc(NS(=O)(=O)c3ccc(C(C)(C)C)cc3)cc12,–,·,·,·,·,·
CC(=O)c1c(C)oc2ccc(NS(=O)(=O)c3ccc(C)cc3)cc12,–,?,8.2µM,–,–,–
COC[C@H]1CCCN1Cc1nc(C2(O)CCN(C3CCN(C)CC3)CC2)cs1,–,·,·,·,·,·
Cc1cc2nc(C(F)(F)F)c(=O)n(C(C)C(=O)NCc3ccccc3)c2cc1C (centres undefined),–,·,·,·,·,·
COC(=O)c1[nH]c2ccc(C)cc2c1NC(=O)C(C)N1CCN(C2CCCCC2)CC1 (centres undefined),?,–,?,–,–,?
COc1cccc(OCCCn2cc(/C=C3/C(=N)N4C=C(C)SC4=NC3=O)c3ccccc32)c1,?,8.2µM,6.5µM,–,?,?
COc1ccc(CNc2oc(-c3ccc(COc4ccc(OC)cc4)o3)nc2C#N)cc1,–,?,?,·,·,·
CNC(=S)N/N=C/c1ccc(-c2ccc(Cl)c([N+](=O)[O-])c2)o1,–,8.2µM,9.2µM,-54,–,–
O=C(NC1CCCC1)c1ccc(CSc2nc3ccncc3n2Cc2ccc(F)cc2)cc1,–,?,16µM,–,–,–
O=C(CCc1nc2cccnc2n1Cc1cccs1)Nc1cccc(C(F)(F)F)c1,–,16.4µM,10.3µM,·,·,·
Cc1ccc(OCc2cc(C(=O)N3CCCC(C)C3)no2)cn1 (centres undefined),–,16µM,21µM,–,–,–
Cc1ccc(C2=Nc3ccccc3N(CC(=O)Nc3cccc(F)c3)C(=O)C2)cc1C,–,?,18.4µM,·,·,·
CCN(CCO)c1ccc(NC(=S)Nc2cccc(S(=O)(=O)N(C)C)c2)cc1,–,–,?,–,?,–
COC(=O)C1(C(=O)OC)C[C@H](/C=C/c2ccccc2)N(Cc2ccccc2OC)[C@@H]1c1ccccc1,–,?,15µM,–,–,–
CC1=C(SCc2ccccc2)C(=O)c2ccccc2C1=O,12.6µM,2.59µM,3.26µM,-69.9,25.9µM,9.2µM
SMILES,12-LOX inh,TDP1 cell CPT,DT40 TDP1 no CPT,IL-1B inflam inh,HT1080 IDH1KD tx,HT1080-NT tox
Cc1ccccc1NC(=O)Cn1c(=O)oc2ccccc21,–,3.7µM,2.1µM,–,–,–
CC(C)CNC(=O)c1ccc2c(=O)n(CCc3ccccc3)c(SCC#N)nc2c1,–,·,·,·,·,·
CCCc1noc(-c2ccn3c(CNC(=O)Cc4ccccc4OC)nnc3c2)n1,50µM,·,·,·,·,·
COc1ccc(NC(=O)N[C@H]2C[C@@H](C(=O)N[C@H](Cc3c[nH]c4ccccc34)C(N)=O)N(C(C)=O)C2)cc1,–,·,·,·,·,·
CCCCCC(=O)Nc1cccc2ccccc12,–,–,–,–,–,–
COC(=O)CCNC(=O)c1ccc2c(c1)NC(=O)CS2,–,·,·,·,·,·
CC(C)(CNC(=O)NCC1CCCC1)C(N)=O,–,·,·,·,·,·
O=C(NCCc1ccccc1)c1nc(-c2ccc3[nH]ccc3c2)no1,–,·,·,·,·,·
Cc1ccc(S(=O)(=O)NCc2ccccc2)cc1C(=O)N(C)CC(=O)Nc1c(Cl)cccc1Cl,?,23µM,?,–,–,–
CCCCCC(=O)N1CCCC(c2nc(-c3ccc(OC)cc3)no2)C1 (centres undefined),–,?,23µM,?,–,–
O=C(CCCc1ccccc1)N1CCN(C(=O)c2nnn3c2COC(c2ccccc2)C3)CC1 (centres undefined),–,·,·,·,·,·
CCN(CC)CCNS(=O)(=O)c1ccc2c3c(cccc13)C(=O)N2,–,?,15µM,–,–,?
Cc1csc(=Nc2cccnc2)n1Cc1ccco1,–,–,–,–,–,?
CCC(=O)NC(c1ccco1)c1cc(Cl)c2cccnc2c1O (centres undefined),–,?,3.7µM,–,3.7µM,?
O=C(/C=C/c1ccccc1)c1ccc(O)cc1O,·,?,16.4µM,·,·,·
CCN(c1ccccc1)S(=O)(=O)c1ccc2[nH]cc(C(=O)NCCOC)c(=O)c2c1,–,?,?,–,–,–
Cc1ccc(/C=C2\SC(=O)N(CCC(=O)N3CCN(C)CC3)C2=O)cc1,?,18µM,23µM,–,–,–
CC(C)(C)C(NCC(=O)NC(C)(C#N)C1CC1)c1cccs1 (centres undefined),–,·,·,·,·,·
CCOc1ccc(-c2nc(CSCC(=O)NCCCN3CCOCC3)c(C)o2)cc1,–,·,·,·,·,·
O=C(Nc1ccc(N2CCN(C(=O)c3ccco3)CC2)cc1)c1ccccc1Br,–,?,?,-62.3,–,–
C=CC[C@@H](Cc1ccc(F)cc1)C(=O)OC[C@H]1CCCN1C(=O)[C@@H](CC=C)CC(=O)N(CCO)Cc1ccccc1,–,15µM,13µM,-56,–,–
CC1CN(CCOCCOc2ccccc2-c2ccccc2)CC(C)O1 (centres undefined),?,?,23.1µM,–,–,–
CCOC(=O)C1CCN(Cc2ccc(C(=O)OC)cc2)CC1,?,–,–,–,–,–
